# Data from the supplement of paper PMC7411054.
# Structures can show the parent of a compound that is named as a salt.
# What was measured:
# Details in all cases: treatment time: 24 h
# A549-ACTB-RAB5A [1] = experiment: lowest phenotypically active concentration; higher = less potent
# Summary of the method: (§1)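 Two criteria together defined phenotypic activity: deviation and reproducibility. Deviation meant ≥3 of 4 wells beyond the 95th percentile of Euclidean distances in solvent control wells, and reproducibility meant a median replicate Pearson correlation above the 95th percentile of non-replicates. Wells had been treated for 24 h at 0.3, 1, 3 or 9 µM in fifteen gene-edited A549, HepG2 and WPMY1 reporter lines before live imaging.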
# A549-CANX-COX4 [2] = experiment: as above
# Summary of the method: as §1
# A549-GM130-SQSTM1 [3] = experiment: as above
# Summary of the method: as §1
# A549-TP53BP1-CLTA [4] = experiment: as above
# Summary of the method: as §1
# A549-TUBA1B-RELA [5] = experiment: as above
# Summary of the method: as §1
# A549-ACTB-RAB5A [6] = experiment: phenotypically active (imaging signature differs from DMSO and reproducible) at any of 0.3-9 uM (binary (1 = active, 0 = inactive)); higher = active
# Summary of the method: as §1
# A549-CANX-COX4 [7] = experiment: as above
# Summary of the method: as §1
# A549-GM130-SQSTM1 [8] = experiment: as above
# Summary of the method: as §1
# A549-TP53BP1-CLTA [9] = experiment: as above
# Summary of the method: as §1
# A549-TUBA1B-RELA [10] = experiment: as above
# Summary of the method: as §1
# HepG2-ACTB-RAB5A = experiment: as above
# Summary of the method: as §1
# HepG2-CANX-COX4 = experiment: as above
# Summary of the method: as §1
# HepG2-GM130-SQSTM1 = experiment: as above
# Summary of the method: as §1
# HepG2-TP53BP1-CLTA = experiment: as above
# Summary of the method: as §1
# HepG2-TUBA1B-RELA = experiment: as above
# Summary of the method: as §1
# WPMY1-ACTB-RAB5A = experiment: as above
# Summary of the method: as §1
# WPMY1-CANX-COX4 = experiment: as above
# Summary of the method: as §1
# WPMY1-GM130-SQSTM1 = experiment: as above
# Summary of the method: as §1
# WPMY1-TP53BP1-CLTA = experiment: as above
# Summary of the method: as §1
# WPMY1-TUBA1B-RELA = experiment: as above
# Summary of the method: as §1
SMILES,lowest phenotypically active concentration (A549-ACTB-RAB5A [1]) [µM],lowest phenotypically active concentration (A549-CANX-COX4 [2]) [µM],lowest phenotypically active concentration (A549-GM130-SQSTM1 [3]) [µM],lowest phenotypically active concentration (A549-TP53BP1-CLTA [4]) [µM],lowest phenotypically active concentration (A549-TUBA1B-RELA [5]) [µM],phenotypically active (A549-ACTB-RAB5A [6]),phenotypically active (A549-CANX-COX4 [7]),phenotypically active (A549-GM130-SQSTM1 [8]),phenotypically active (A549-TP53BP1-CLTA [9]),phenotypically active (A549-TUBA1B-RELA [10]),phenotypically active (HepG2-ACTB-RAB5A),phenotypically active (HepG2-CANX-COX4),phenotypically active (HepG2-GM130-SQSTM1),phenotypically active (HepG2-TP53BP1-CLTA),phenotypically active (HepG2-TUBA1B-RELA),phenotypically active (WPMY1-ACTB-RAB5A),phenotypically active (WPMY1-CANX-COX4),phenotypically active (WPMY1-GM130-SQSTM1),phenotypically active (WPMY1-TP53BP1-CLTA),phenotypically active (WPMY1-TUBA1B-RELA)
Nc1ccn([C@@H]2O[C@H](CO)[C@@H](O)[C@@H]2O)c(=O)n1 [cytarabine],≤ 0.3,≤ 0.3,≤ 0.3,≤ 0.3,≤ 0.3,1 (active),1 (active),1 (active),1 (active),1 (active),1 (active),1 (active),1 (active),1 (active),1 (active),1 (active),1 (active),1 (active),1 (active),1 (active)
Cc1cc(/N=N/c2ccc(S(=O)(=O)Nc3ccccn3)cc2)c(N)cc1O,9,9,9,9,9,1 (active),1 (active),1 (active),1 (active),1 (active),1 (active),1 (active),1 (active),1 (active),1 (active),1 (active),1 (active),1 (active),1 (active),1 (active)
CC(C)n1c(/C=C/[C@@H](O)C[C@@H](O)CC(=O)O)c(-c2ccc(F)cc2)c2ccccc21.CC(C)n1c(/C=C/[C@H](O)C[C@H](O)CC(=O)O)c(-c2ccc(F)cc2)c2ccccc21 [Fluvastatin sodium],≤ 0.3,9,3,9,9,1 (active),1 (active),1 (active),1 (active),1 (active),1 (active),1 (active),1 (active),1 (active),1 (active),1 (active),1 (active),1 (active),1 (active),1 (active)
CN1CC[C@H](c2c(O)cc(O)c3c(=O)cc(-c4ccccc4Cl)oc23)[C@H](O)C1 [Flavopiridol hydrochloride],≤ 0.3,≤ 0.3,≤ 0.3,≤ 0.3,≤ 0.3,1 (active),1 (active),1 (active),1 (active),1 (active),1 (active),1 (active),1 (active),1 (active),1 (active),1 (active),1 (active),1 (active),1 (active),1 (active)
O=C1Nc2ccc(F)cc2C1=C1Nc2ccccc2C1=NO [5'-Fluoroindirubinoxime],1,1,1,1,1,1 (active),1 (active),1 (active),1 (active),1 (active),1 (active),1 (active),1 (active),1 (active),1 (active),1 (active),1 (active),1 (active),1 (active),1 (active)
COCc1c(C(C)C)nc(C(C)C)c(/C=C/[C@@H](O)C[C@@H](O)CC(=O)O)c1-c1ccc(F)cc1 [cerivastatin],≤ 0.3,1,1,≤ 0.3,1,1 (active),1 (active),1 (active),1 (active),1 (active),1 (active),1 (active),1 (active),1 (active),1 (active),1 (active),1 (active),1 (active),1 (active),1 (active)
COc1cc2c(Nc3ccc(Br)cc3F)ncnc2cc1OCC1CCN(C)CC1 [vandetanib],1,3,1,3,1,1 (active),1 (active),1 (active),1 (active),1 (active),1 (active),1 (active),1 (active),1 (active),1 (active),1 (active),1 (active),1 (active),1 (active),1 (active)
COc1ccc2cc1Oc1ccc(cc1)C[C@H]1c3cc(c(OC)cc3CCN1C)Oc1c(OC)c(OC)cc3c1[C@H](C2)N(C)CC3 [Tetrandrine],≤ 0.3,1,≤ 0.3,1,≤ 0.3,1 (active),1 (active),1 (active),1 (active),1 (active),1 (active),1 (active),1 (active),1 (active),1 (active),1 (active),1 (active),1 (active),1 (active),1 (active)
COc1ccc(C[C@H](N)C(=O)N[C@H]2[C@@H](O)[C@H](n3cnc4c(N(C)C)ncnc43)O[C@@H]2CO)cc1 [Puromycin dihydrochloride],≤ 0.3,1,1,1,1,1 (active),1 (active),1 (active),1 (active),1 (active),1 (active),1 (active),1 (active),1 (active),1 (active),1 (active),1 (active),1 (active),1 (active),1 (active)
CNC(=O)Nc1ccc(-c2nc(N3CC4CCC(C3)O4)c3cnn(C4CCC5(CC4)OCCO5)c3n2)cc1,≤ 0.3,≤ 0.3,≤ 0.3,≤ 0.3,≤ 0.3,1 (active),1 (active),1 (active),1 (active),1 (active),1 (active),1 (active),1 (active),1 (active),1 (active),1 (active),1 (active),1 (active),1 (active),1 (active)
Cc1ccc(C(=O)N(CCCN)[C@@H](c2nc3cc(Cl)ccc3c(=O)n2Cc2ccccc2)C(C)C)cc1 [Ispinesib],≤ 0.3,≤ 0.3,≤ 0.3,≤ 0.3,≤ 0.3,1 (active),1 (active),1 (active),1 (active),1 (active),1 (active),1 (active),1 (active),1 (active),1 (active),1 (active),1 (active),1 (active),1 (active),1 (active)
C[C@@H](N)[C@H]1CC[C@H](C(=O)Nc2ccncc2)CC1,3,9,9,3,9,1 (active),1 (active),1 (active),1 (active),1 (active),1 (active),1 (active),1 (active),1 (active),1 (active),1 (active),1 (active),1 (active),1 (active),1 (active)
Nc1ncn([C@@H]2O[C@H](CO)[C@@H](O)[C@H]2O)c(=O)n1 [5-Azacytidine],1,3,1,1,9,1 (active),1 (active),1 (active),1 (active),1 (active),1 (active),1 (active),1 (active),1 (active),1 (active),1 (active),1 (active),1 (active),1 (active),1 (active)
COc1cc2nc(N3CCCN(C)CC3)nc(NC3CCN(Cc4ccccc4)CC3)c2cc1OC,≤ 0.3,1,≤ 0.3,1,≤ 0.3,1 (active),1 (active),1 (active),1 (active),1 (active),1 (active),1 (active),1 (active),1 (active),1 (active),1 (active),1 (active),1 (active),1 (active),1 (active)
COc1c(C)cnc(Cn2cc(C#CCC(C)(C)O)c3c(Cl)nc(N)nc32)c1C,≤ 0.3,≤ 0.3,≤ 0.3,≤ 0.3,≤ 0.3,1 (active),1 (active),1 (active),1 (active),1 (active),1 (active),1 (active),1 (active),1 (active),1 (active),1 (active),1 (active),1 (active),1 (active),1 (active)
CC(=C/[C@@H](C)C(=O)c1ccc(N(C)C)cc1)/C=C/C(=O)NO [Trichostatin A],≤ 0.3,≤ 0.3,≤ 0.3,≤ 0.3,≤ 0.3,1 (active),1 (active),1 (active),1 (active),1 (active),1 (active),1 (active),1 (active),1 (active),1 (active),1 (active),1 (active),1 (active),1 (active),1 (active)
CCCCCCCCCCCCCCCC[n+]1ccn(Cc2ccccc2)c1C,1,≤ 0.3,≤ 0.3,1,1,1 (active),1 (active),1 (active),1 (active),1 (active),1 (active),1 (active),1 (active),1 (active),1 (active),1 (active),1 (active),1 (active),1 (active),1 (active)
Nc1ncnc2c1c(-c1cnc3[nH]ccc3c1)nn2C1CCCC1,≤ 0.3,1,≤ 0.3,≤ 0.3,≤ 0.3,1 (active),1 (active),1 (active),1 (active),1 (active),1 (active),1 (active),1 (active),1 (active),1 (active),1 (active),1 (active),1 (active),1 (active),1 (active)
CC1(C)CC(=O)C2=C(C1)NC(=S)NC2c1cccc(O)c1 (stereo not given) [Dimethylenastron],1,3,1,3,1,1 (active),1 (active),1 (active),1 (active),1 (active),1 (active),1 (active),1 (active),1 (active),1 (active),1 (active),1 (active),1 (active),1 (active),1 (active)
COc1cc(OC2CCN(C)CC2)ccc1Nc1ncc2c(n1)n(C1CCCC1)c(=O)n2C,3,3,3,3,3,1 (active),1 (active),1 (active),1 (active),1 (active),1 (active),1 (active),1 (active),1 (active),1 (active),1 (active),1 (active),1 (active),1 (active),1 (active)
NC(=O)Nc1sc(-c2ccc(F)cc2)cc1C(N)=O,3,3,3,9,3,1 (active),1 (active),1 (active),1 (active),1 (active),1 (active),1 (active),1 (active),1 (active),1 (active),1 (active),1 (active),1 (active),1 (active),1 (active)
Nc1nc(S)c2[nH]cnc2n1 [thioguanine],3,9,9,9,9,1 (active),1 (active),1 (active),1 (active),1 (active),1 (active),1 (active),1 (active),1 (active),1 (active),1 (active),1 (active),1 (active),1 (active),1 (active)
